Source: PubChem
An excerpt weighted towards active compounds, which were near 12% of everything screened.
FMDV inh – foot and mouth disease virus antiviral activity; FMDV antiviral cell-based qHTS; Potency, µM (top dose mostly 57.9 µM), for the others: top-dose activity change, negative = inhibition, actives largely listed as inhibitors; 410,000 tested, 1.2% active; calls by dose curve; tested in HEK293T cells; also: read-out not given here; potency is read from the fitted curve at half-maximal effect; % is scaled to controls: 0 for no effect and ±100 for the full control effect; nearly all actives have a fitted effect of over 45% in size
Sm TGR inh – S. mansoni TGR enzyme inhibition; 360,000 tested, 3% active; Q962Y6; Potency, µM (top dose mostly 114 µM), without a hit: at the top dose activity change, negative = inhibition, usual class: inhibitors; purified TGR, DTNB reduction, TNB absorbance 405 nm; active = well fitted inhibition curve with a large enough effect; inconclusive = small, poorly fitted or top-dose-only effect; inactive = no such curve, though single readings can be large or run the other way; also: potency is read from the fitted curve at half-maximal effect; % is scaled to controls: 0 for no effect and ±100 for the full control effect; nearly all actives have a fitted effect of over 60% in size
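First, TGR (20 nM dispensed) and NADPH were mixed with compound. Second, a 15 min room-temperature incubation followed. Third, further NADPH and then DTNB were added to start the reaction. Finally, TNB absorbance was monitored kinetically.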
Shiga toxin inh – blocks Shiga toxin action in Vero cells. 290,000 tested, 9.2% active. AID 2315. inhibition, % at 38.7 µM. Vero cells, Shiga toxin protein synthesis inhibition reporter; in the data active = inhibition mostly above about 28%, no sharp cut-off; inactive = mostly below about 43%; also: 0% is about no effect
Cycloheximide cs – affects cycloheximide protein synthesis inhibition readout, counter-screen; 300,000 tested, 12% active; max response, %; cell reporter, cycloheximide protein synthesis inhibition counterscreen; in the data active = max response mostly above about 13%, no sharp cut-off; inactive = mostly below about 14%; also: read at 38.3 µM for the half of the compounds with a filed dose; 0% is about no effect
The depositor's hits bear a star; i = inactive; u = inconclusive; x = no result shown; ! = repeats disagree.

SMILES	FMDV inh	Sm TGR inh	Shiga toxin inh	Cycloheximide cs
COc1ccc(NC(C)=O)cc1NC(=O)CSc1nnc(-c2ccncc2)n1C	-25%	28%	3	2
COc1ccc(C2C(=O)c3ccccc3C2=O)cc1OC	-42%	-5%	33	5
COc1cccc(CNCC2CCCO2)c1 (stereo unspecified)	-11%	0%	x	-3
O=C(CNc1ccccc1F)Nc1cccc2ccccc12	2%	u	27	-2
COc1cccc(CN(C)C(=O)c2cc(COc3ccc(-n4cncn4)cc3)on2)c1	-23%	-16%	-4	-3
COc1cccc(NC(=O)Nc2ccccc2C(N)=O)c1	32%	12%	35	27*
O=C(NCCc1cccs1)c1ccc(Cn2c(SCc3ccc(F)cc3)nc3cccnc32)cc1	-1%	-12%	x	x
CSCc1ccc(C(=O)NCCSc2ccc(Br)cc2)cc1	7%	2%	103*	55*
CCOc1ccc(CCNC(=O)CCCc2nnc3n(CC)c(=O)c4sccc4n23)cc1OCC	-9%	3%	x	x
Cc1cc(O)c(-c2cc(C(=O)Nc3cccnc3)[nH]n2)cc1C	36%	5%	52*	43*
CCCCC(CC)CNC(=O)CN(C)S(=O)(=O)c1cccc2nsnc12 (stereo unspecified)	u	5%	53*	10
O=C1CN(C(=O)Cn2ncc(Cl)c(Cl)c2=O)c2ccccc2N1	u	25µM*	-37	-12
CCOC(=O)c1cc(-c2ccc(F)cc2)n(CCC(=O)Nc2nc3ccc(OC)cc3s2)c1C	u	-9%	x	x
CC(NC(=O)/C(C#N)=C/c1ccc([N+](=O)[O-])o1)c1ccccc1 (stereo unspecified)	28µM*	1.3µM*	27	11
Cc1cc(C)n2nc(N)c(N=Nc3ccccc3)c2n1	4%	19%	58	25
CCc1cccc(C)c1NC(=O)CCS(=O)(=O)c1ccc2c(c1)oc(=O)n2C	-11%	25µM*	x	x
Oc1ccc(N=Nc2ccc(Br)cc2)c(O)c1	48%	-9%	84*	48*
COc1ccc(Cl)cc1NC(=O)c1cc2c(s1)-c1ccccc1OC2	-12%	6%	x	x
CCc1ccc(-n2c(=O)c3c4c(sc3n(Cc3ccccc3C#N)c2=O)CCCC4)cc1	-19%	-2%	x	x
Cc1ccc(N2C(=O)C3C4C=CC(CNC(=S)Nc5ccc(Cl)cc5)(O4)C3C2=O)cc1 (stereo unspecified)	-1%	7.1µM*	-2	9.6*
O=C(c1ccc(N2CCC(NCCCn3ncc4ccccc43)CC2)cc1)N1CCc2ccccc2C1	0%	x	x	x
O=C(CN1CCCC1)Nc1cc(C(F)(F)F)ccc1Cl	-7%	45%	-3	9
Fc1ccc(-c2cn3cc(Cc4ccc(Cl)cc4)sc3n2)cc1	44%	11%	x	x
O=C(Nc1ccc(OCc2cc(=O)n3c4c(sc3n2)CCCC4)cc1)c1ccccc1	-4%	3%	x	x
CCCNC(=O)c1cc(-c2ccc(OC)cc2)on1	18%	-2%	70*	51*
SMILES	FMDV inh	Sm TGR inh	Shiga toxin inh	Cycloheximide cs
COc1ccccc1CN1CC(C(=O)NCCCc2ccc(F)cc2)CCC1=O (stereo unspecified)	0%	-8%	6	9
COc1ccc(/C=C2\N=C(SC)NC2=O)cc1	-5%	0%	120*	25
Nn1cnnc1N/N=C/c1ccc(Cl)cc1Cl	20%	4%	16	12*
Cc1nnc(Oc2ccccc2)c2ccccc12	18%	6%	47*	24*
O=C(NCc1cccnc1)Nc1ccc(Br)cc1	12%	-1%	21	30*
COCCCNC(=S)Nc1ccc(N2CCCCC2)cc1	0%	-18%	84*	13
Oc1ccc(N=Nc2ccc3c(c2)OCCO3)c2cccnc12	u	-25%	135*	44*
COc1ccc(CN2CCc3nc(N4CCN(c5ccc(F)cc5)CC4)ncc3C2)c(OC)c1OC	20µM*	0%	x	x
Cc1ccc(NC(=O)N(Cc2cccnc2)Cc2ccco2)cc1C	-19%	-2%	-5	-4
Cc1ccc(NC(=O)C2C3/C=C\CCCCC32)cc1 (stereo unspecified)	32%	2%	18	12*
CCN(CC)CCCNC(=O)Cc1csc2nc(-c3ccc(Cl)cc3)cn12	26%	-5%	x	x
Cc1ccc(NC2=CC(=O)CC(c3ccccc3)C2)cc1 (stereo unspecified)	30%	0%	-2	-2
COc1cccc2cc(-c3nc4sc(C(=O)Nc5ccc(F)cc5F)c(C)c4c(=O)[nH]3)c(=O)oc12	7%	20%	x	x
CCc1ccccc1Nc1nc(-c2cccnc2)cs1	29%	0%	23	19*
CC(=O)N1CCc2cc(S(=O)(=O)CCC(=O)Nc3ccc4c(c3)OCCO4)ccc21	-13%	4%	27	12*
O=C(/C=C/c1ccc(Br)o1)NCc1ccccc1	8%	x	17	-1
COc1ccc(-c2cc(C(F)(F)F)c(C#N)c(=O)[nH]2)cc1	-8%	-34%	-1	-2
Cc1cccc(C2=NN(c3ccccc3)[C@H](CO)[C@H]2c2ccccc2)c1	-19%	x	i	19
CCCCN(CCCC)CCNC(=O)c1cn(C)c2ccc(S(=O)(=O)N3CCOCC3)cc2c1=O	-16%	8%	x	x
Fc1ccccc1NC(=S)NCCc1cccc(Cl)c1	5%	-35%	78*	40*
COc1ccc(-c2cc3ccc(OCc4nn[nH]n4)cc3oc2=O)cc1OC	49%	0%	11	-1
O=C(CC1C(=O)NCCN1Cc1ccccc1C(F)(F)F)NC1CCCCCC1 (stereo unspecified)	-20%	25µM*	-14	-3
COc1ccccc1CNC(=O)CCC1N=C2c3ccccc3N=C(SCC(=O)Nc3ccc(F)cc3)N2C1=O (stereo unspecified)	u	-25%	x	x
CCN(CC)c1nc2c(S(=O)(=O)c3ccc(C)cc3)nnn2c2ccsc12	-2%	8%	x	x
Clc1ccc(N2COC3c4cccc5cccc(c45)C32)cc1 (stereo unspecified)	-21%	-3%	49*	13
SMILES	FMDV inh	Sm TGR inh	Shiga toxin inh	Cycloheximide cs
COc1ccc(NC(=O)CC2C(=O)N(c3ccccc3)C(=O)N2Cc2cccnc2)cc1 (stereo unspecified)	-10%	3%	x	x
O=C(Nc1ccncc1)c1cc(-c2cccc(Br)c2)nc2ccccc12	u	-5%	x	x
CCc1nc2ccc(C(=O)Nc3nnc(C)s3)cc2nc1CC	21%	43%	16	12*
Cc1cnc(C(=O)Nc2ccc(N3CCCCC3)cc2)cn1	-19%	4%	84*	32*
Cc1csc2ncc(C(=O)NCCC(c3ccccc3)c3ccccc3)c(=O)n12	-10%	2%	-3	2
CC(=O)Nc1nonc1-c1nnc(SCc2ccc(F)cc2Cl)n1C	2%	1%	x	x
CC(=O)Nc1ccc(Nc2nc(Cl)nc(Nc3ccc(NC(C)=O)cc3)n2)cc1	1%	35µM*	13	9
CC1=C(C(=O)OCc2ccc(C)cc2)C(c2ccccc2C(F)(F)F)CC(=O)N1 (stereo unspecified)	0%	6%	x	x
COc1cc(-c2nnn(CC#N)n2)ccc1OCc1ccccc1	x	2%	64*	30*
Cc1c(Br)c(O)c(Br)c2sc(=O)oc12	-21%	2.8µM*	-5	-3
O=c1c(N2CCN(c3cccc(Cl)c3)CC2)csc2ccccc12	-20%	1%	x	x
Cc1cc(C)nc(NS(=O)(=O)c2ccc(Br)s2)c1	103%	u	12	7
